High-throughput results (PubChem BioAssay)
cardiac RTF act – cardiac RTF calcium sensitization; P19429+P45379; IANBD-labeled TnC RTF fluorescence at EC20 calcium; 0% EC20 calcium, 100% full calcium; activation, % at 7.2 µM; actives 0.24% (n = 340,000); AID 493008;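 active means activation above the mean over all tested compounds plus 3 SD, cut at about 30% in these data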;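 further: rise in fluorescence read as greater calcium sensitivity of cardiac thin filaments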
CRFBP-R2 block – blocks CRF-induced signaling of the CRF-BP/CRF-R2 complex; HEK293 CRF-R2/CRF-BP, CRF-induced calcium fluorescence; inhibition, % at 11.8 µM; actives 0.59% (n = 350,000);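 active means inhibition of the ligand-induced calcium signal above about 50% at the single tested concentration, limit read from the data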
CRFR2-BP ag – agonists of human CRF-binding protein/CRF-R2 receptor complex; HEK293 CRF-R2/CRF-BP, calcium dye fluorescence (FLIPR); percent of saturating CRF peptide response; activation, % at 13.2 µM; actives 0.46% (n = 350,000);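 active means activation of at least 50%, plus an integration ratio under a set limit after plate pattern correction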;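 further: plate controls were neutral control wells without compound for no effect and CRF at EC100 for full effect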
ANO1 block – blocks the mouse calcium-activated chloride channel TMEM16A. Q8BHY3. HEK293 TMEM16A/YFP iodide influx fluorescence, ionomycin. normalized B-score (activity score, 25-100; higher = stronger inhibition) at 10 µM. actives 1.2% (n = 310,000);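 active means ratio plate-corrected score three or more library SD toward inhibition, starting fluorescence score within five deviations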;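 further: score derived from kinetic fluorescence span divided by baseline fluorescence per well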
Target sequence (Q8BHY3 whole entry, looked up): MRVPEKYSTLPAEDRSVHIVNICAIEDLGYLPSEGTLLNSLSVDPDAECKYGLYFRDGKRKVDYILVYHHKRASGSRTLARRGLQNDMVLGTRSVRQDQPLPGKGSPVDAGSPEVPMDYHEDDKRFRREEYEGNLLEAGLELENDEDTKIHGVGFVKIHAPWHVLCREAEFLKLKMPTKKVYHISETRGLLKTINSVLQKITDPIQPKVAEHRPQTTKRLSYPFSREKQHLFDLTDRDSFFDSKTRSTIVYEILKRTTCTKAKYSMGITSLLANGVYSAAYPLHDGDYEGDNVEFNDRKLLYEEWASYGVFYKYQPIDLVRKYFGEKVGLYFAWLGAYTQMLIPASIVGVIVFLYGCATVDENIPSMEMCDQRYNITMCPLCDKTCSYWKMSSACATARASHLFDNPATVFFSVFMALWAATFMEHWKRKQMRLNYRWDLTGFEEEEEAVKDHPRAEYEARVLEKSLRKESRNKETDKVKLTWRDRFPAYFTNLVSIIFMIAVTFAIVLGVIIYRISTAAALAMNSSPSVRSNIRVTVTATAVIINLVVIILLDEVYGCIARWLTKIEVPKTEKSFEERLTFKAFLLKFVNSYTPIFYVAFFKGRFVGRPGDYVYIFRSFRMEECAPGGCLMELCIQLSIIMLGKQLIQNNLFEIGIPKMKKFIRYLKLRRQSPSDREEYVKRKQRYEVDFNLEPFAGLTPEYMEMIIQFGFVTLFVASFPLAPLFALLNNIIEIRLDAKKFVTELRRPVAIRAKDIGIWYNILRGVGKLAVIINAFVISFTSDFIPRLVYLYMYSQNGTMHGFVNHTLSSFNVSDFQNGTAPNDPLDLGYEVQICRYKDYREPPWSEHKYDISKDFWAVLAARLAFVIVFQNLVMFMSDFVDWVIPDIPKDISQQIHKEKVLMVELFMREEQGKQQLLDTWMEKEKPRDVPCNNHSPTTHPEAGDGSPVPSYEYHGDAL
TMEM16A act – mouse TMEM16A channel activation, primary screen. HEK293 TMEM16A/YFP-H148Q/I152L, iodide quench fluorescence; hits give low values. B-score at 10 µM. actives 0.3% (n = 340,000). AID 623877;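 active means fluorescence-ratio B-score plate-corrected deviation score at least 3 library SD below zero, with starting fluorescence score within 5 deviations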;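 further: channel opened by trigger with iodide after compound preincubation; score built on the fluorescence ratio of max minus min over baseline; more negative score means more quench and so TMEM16A activation or potentiation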
Cardiac RTF inh – cardiac RTF calcium desensitization. IANBD-labeled cardiac RTF, Ca2+ fluorescence. inhibition, % at 7.15 µM. actives 0.12% (n = 340,000). AID 493244;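 active means inhibition above the mean inhibition of all tested compounds plus 3 SD, cut at about 17% in these data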;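 further: assay run at fixed EC70 calcium of 1.6 mM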
* = called active by the depositor; i = inactive; / = no result given. An excerpt weighted towards active compounds, which were near 2.4% of everything screened.

SMILES	cardiac RTF act	CRFBP-R2 block	CRFR2-BP ag	ANO1 block	TMEM16A act	Cardiac RTF inh
Cn1c(=O)c2cc3ccc(Cl)cc3nc2n(C)c1=O	/	52*	-1	i	i	/
Cc1ccc(S(=O)(=O)/N=C2/NC(=O)/C(=C/c3ccccc3)S2)cc1	-2	115*	-2	100*	i	3
Cc1ccc(CSC2=NCCN2C(=O)c2ccc(S(=O)(=O)N(C)C)cc2)cc1	-10	-16	0	i	i	-23
O=C1C[C@@H](c2ccc(O)cc2)Oc2cc(O)cc(O)c21	1	1	1	i	i	-6
CCN1C(=O)C(=CC=CN(C)c2ccccc2)SC1=S	/	-65	103*	/	/	/
CCCCCCCCCCOC(=O)Cn1c(COc2ccccc2C)[n+](C)c2ccccc21	-12	-26	6	100*	-4.7*	3
O=C(O)C(c1ccccc1)N1C(=O)/C(=C\c2ccc(-c3ccccc3Cl)o2)SC1=S (stereo not drawn)	2	-104	91*	i	i	-2
COc1ccc(S(=O)(=O)N(C)C[C@H]2Oc3ncc(C#CC4(O)CCCC4)cc3C(=O)N([C@@H](C)CO)C[C@@H]2C)cc1	/	4	-2	/	/	/
Cc1ccc(S(=O)(=O)N(CC(=O)NCCC2=CCCCC2)Cc2ccccc2F)cc1	0	-28	3	25*	i	-5
COC(=O)c1cc2c(ccn2-c2ccc(F)cc2)n1CC(C)C	-3	-109	1	100*	i	10
Cc1cc(C)cc(-n2cccc2/C=C2/C(=N)N3C(=NC2=O)SN=C3S(C)(=O)=O)c1	-3	50	1	100*	i	-3
Cc1ccc(S(=O)(=O)N2CCN(c3ncnc4sccc34)CC2)cc1C	-5	7	0	/	i	-5
O=C(CCNS(=O)(=O)c1ccccc1F)NC1CCCCCC1	-2	-2	0	/	i	2
Cc1cc(C)n2nc(C(=O)OCC(=O)Nc3ccc(C)c(S(=O)(=O)N4CCOCC4)c3)nc2n1	3	-3	0	/	i	3
O=C(CSc1nccc(=O)[nH]1)NC1CCCCCC1	-5	-2	-2	/	i	8
COc1ccc2nc3cc(Cl)ccc3c(C#N)c2c1	-1	-5	17	i	-7.2*	-5
CCOC(=O)C1CCCN(C(=O)c2ccc(Cl)c(S(=O)(=O)N3CCCCC3)c2)C1 (stereo not drawn)	-1	53*	0	i	i	-6
CSc1nc(-c2ccc(Cl)cc2)c(C#N)c(=O)n1C	-1	-6	-4	i	i	-4
O=C(NCCc1cccs1)C1CC(c2c(Cl)cccc2Cl)=NO1 (stereo not drawn)	6	5	-3	i	i	-3
CC#CCCCC(=O)Nc1ccccc1C(=O)O	4	63*	0	i	i	-7
Cn1cccc1C(=O)OCC(=O)NC(=O)NC1CCCCC1	4	-15	-2	i	i	3
COc1ccc(-c2nnc(SCC(=O)N(Cc3ccccc3)C(C)(C)C)o2)cc1OC	1	-2	1	100*	i	-3
CCOC(=O)C1=C(c2ccccc2)NC(=O)NC1c1ccc(O)c(Cl)c1 (stereo not drawn)	4	-1	0	i	-11*	-14
CCc1cccc(NC(=O)c2cccc3c2C(=O)N(CC2CCCO2)C3)c1 (stereo not drawn)	1	-39	5	i	i	-3
COc1ccc(CNC(=O)c2n[nH]c3ccccc23)cc1OC	2	0	-2	i	i	-4
SMILES	cardiac RTF act	CRFBP-R2 block	CRFR2-BP ag	ANO1 block	TMEM16A act	Cardiac RTF inh
O=C(N/N=C/c1cc(Br)cc(Br)c1O)c1ccncc1	/	-164	167*	i	/	/
CCN1/C(=C\C=C(C(C)=O)C(C)=O)Sc2ccccc21	78*	-82	81*	i	-5.6*	-94
CC(C)(C)c1nnc2sc(SCC(=O)N3CCCc4ccccc43)nn2c1=O	-1	-8	-1	i	i	1
O=C(On1c(-c2ccccc2)nc2ccccc2c1=O)c1ccco1	6	-2	1	100*	i	-5
COC(=O)COC(=O)c1ccc(Oc2nc(OC)nc(N(C)C)n2)cc1	4	-17	-1	i	i	-12
O=C(C[C@H]1C[C@H](C(=O)N2CCOCC2)[C@@]2(CCC3CCCC3)c3[nH]c4ccc(Cl)cc4c3CCN2C1=O)NCCN1CCOCC1	-1	-8	88*	/	/	-4
CCCSc1nnc(NC(=O)Nc2ccc(F)cc2)s1	5	18	18	100*	i	0
NC(=O)Nc1ccc2c(c1)OCCO2	1	7	-3	i	i	0
O=S(=O)(Cc1cc(Cl)nc(-c2ccncc2)n1)c1ccccc1	3	13	2	i	-4.7*	-2
O=C(NCN1CCCCC1)c1cnccn1	2	51*	0	i	i	-7
O=C(NCCc1ccc(Cl)cc1)c1ccc(CS(=O)Cc2ccc(Cl)cc2)o1 (stereo not drawn)	4	2	0	i	i	-1
N#Cc1ccc(Oc2cccc3cccnc23)c([N+](=O)[O-])c1	5	-25	3	i	-5.8*	-9
CC(C)(NC(=O)c1cc(Cl)c2ccccc2c1O)C(=O)O	5	-6	0	i	i	-2
O=C(Cc1cccs1)Nc1nc2c(ccc3ccccc32)s1	-2	53*	8	i	i	-2
CCCn1c(=O)cc(N)n(-c2ccc(OC(F)(F)F)cc2)c1=O	4	4	-4	i	i	-4
Cc1ccc(/C=C/c2ccc(N(C)C)cc2)[n+](C)c1	39*	-13	6	i	i	-54
CCOc1cc(C(=S)N2CCCCC2)ccc1OS(=O)(=O)c1ccc(Br)cc1	4	10	1	i	i	-9
CSCCC(NC=O)C(=O)NC(C)C(=O)O (stereo not drawn)	0	10	-1	/	i	-6
C=CCc1cc(C(=O)N2CCCCC2)ccc1O	0	3	1	i	i	-8
COc1ccc(NC(=O)c2ccccc2F)cc1Cl	3	-3	-2	i	i	10
